According to PubChem BioAssay:
A number with no mark means an inactive call. Activity calls are given as the source filed them. Unless noted, no stated cut-off is given here; in the data, active means inhibition above about 42%; inactive means the rest.

Key:
[1] = StAR promoter reporter inhibitors, counter-screen for LRH-1 inverse agonist project, cell-based, luminescence, high throughput (AID 651611; in the data active means inhibition above about 28%); settings: StAR promoter luciferase reporter counterscreen, at 3.6 µM, stronger effect = higher value
[2] = target: Nuclear receptor subfamily 5 group A member 2 (Homo sapiens) (UniProt O00482); assay: LRH-1 (NR5A2) inverse agonists, retest, confirmation, cell-based, luminescence (AID 651613); settings: cell-based LRH-1 luciferase reporter, inverse agonism; at 3.6 µM; stronger effect = higher value;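 further: HEK293T cells co-transfected with LRH-1 and StAR promoter luciferase reporter; 0% = vehicle wells and 100% = parental cells lacking receptor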
Chain of Nuclear receptor subfamily 5 group A member 2 (Homo sapiens) (O00482 whole entry, looked up): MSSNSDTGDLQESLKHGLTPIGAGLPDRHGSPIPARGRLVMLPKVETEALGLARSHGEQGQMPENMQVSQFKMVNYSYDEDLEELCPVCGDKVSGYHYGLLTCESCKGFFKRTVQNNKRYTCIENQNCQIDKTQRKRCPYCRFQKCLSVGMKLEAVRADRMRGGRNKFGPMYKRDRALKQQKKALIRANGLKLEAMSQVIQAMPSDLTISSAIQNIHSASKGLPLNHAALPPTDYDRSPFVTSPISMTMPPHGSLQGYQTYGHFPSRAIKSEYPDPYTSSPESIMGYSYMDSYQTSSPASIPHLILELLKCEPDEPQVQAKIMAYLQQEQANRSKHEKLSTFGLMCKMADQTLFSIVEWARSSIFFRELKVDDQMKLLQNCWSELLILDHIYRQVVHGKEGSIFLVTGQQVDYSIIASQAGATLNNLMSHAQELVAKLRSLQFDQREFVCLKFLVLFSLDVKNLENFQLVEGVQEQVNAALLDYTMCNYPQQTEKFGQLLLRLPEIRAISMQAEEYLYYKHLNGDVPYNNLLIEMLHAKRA

[3] = target: Steroidogenic factor 1 (Homo sapiens) (UniProt Q13285); assay: SF1 (NR5A1) inverse agonists, counter-screen for LRH-1 inverse agonist project, cell-based, luminescence, high throughput (AID 651614; in the data active means inhibition above about 44%;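 further: cells cotransfected with StAR promoter reporter and SF1 expression vector; 0% = vehicle on cells with receptor and 100% = vehicle on cells lacking receptor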); settings: cell-based SF1 luciferase reporter, at 3.6 µM, stronger effect = higher value
Chain of Steroidogenic factor 1 (Homo sapiens) (Q13285 whole entry, looked up, the tested form may be a part): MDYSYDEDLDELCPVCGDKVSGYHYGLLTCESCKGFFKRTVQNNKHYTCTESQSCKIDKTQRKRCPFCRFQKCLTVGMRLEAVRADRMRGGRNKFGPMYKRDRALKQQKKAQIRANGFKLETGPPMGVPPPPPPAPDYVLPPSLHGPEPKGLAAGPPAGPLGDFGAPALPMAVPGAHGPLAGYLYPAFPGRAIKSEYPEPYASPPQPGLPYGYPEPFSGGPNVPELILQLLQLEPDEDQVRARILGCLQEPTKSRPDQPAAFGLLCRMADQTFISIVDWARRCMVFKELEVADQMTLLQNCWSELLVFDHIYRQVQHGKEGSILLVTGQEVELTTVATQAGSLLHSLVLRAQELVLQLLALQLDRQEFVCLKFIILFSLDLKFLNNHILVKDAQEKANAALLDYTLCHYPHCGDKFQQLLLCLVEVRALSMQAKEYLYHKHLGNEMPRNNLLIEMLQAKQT

[4] = VP16 transactivation reporter inhibitors, counter-screen for LRH-1 inverse agonist project, cell-based, luminescence, high throughput (AID 651615; in the data active means inhibition above about 33%); settings: Gal4-VP16 luciferase reporter cells, at 3.6 µM, stronger effect = higher value

| SMILES | inhibition [1] | inhibition [2] | inhibition [3] | inhibition [4] [%] |
| --- | --- | --- | --- | --- |
| NS(=O)(=O)c1ccc(O)c(NC(=O)c2ccc([N+](=O)[O-])o2)c1 | 13.8% | 67.2% (active) | 61.2% (active) | 2.28 |
| Cn1c(=O)n(C)c2cc(NC(=O)CSc3nnc(-c4ccccc4O)n3-c3ccccc3)ccc21 | 30.1% (active) | 58.8% (active) | 54.8% (active) | -42.1 |
| COCCn1c(C)cc(/C=C(\C#N)C(=O)OCC(=O)Nc2ccc(S(N)(=O)=O)cc2)c1C | 11.2% | 52.6% (active) | 46.3% (active) | -8.79 |
| O=C(COC(=O)c1ccc[n+]([O-])c1)Nc1ccc([N+](=O)[O-])cc1Cl | 17.6% | 59.4% (active) | 56.2% (active) | 1.26 |
| COc1ccc(-n2c(/C=C(\C)O)nc(=O)c3c(C)cc(C)nc32)cc1 | 12.9% | 51.8% (active) | 37.2% | 16.7 |
| Clc1ccccc1-c1nnc2sc(-c3ccc(Br)o3)nn12 | 5.07% | 43.5% (active) | 54.5% (active) | -2.86 |
| COc1ccc2c(c1)C1C=CCC1C(c1cc3c(cc1Br)OCO3)N2 (configuration not stated) | -3.15% | 37% | 30.1% | -14.3 |
| Cc1cccc(C(=O)N[C@H](C(=O)Nc2ncc(C)s2)C(C)C)c1 | 35.8% (active) | 58.7% (active) | 39.8% | 8.22 |
| CCOc1ccc(NC(=O)COC(=O)c2ncc(Cl)c(Cl)c2Cl)cc1 | 21.6% | 38.4% | 36.8% | -18.7 |
| Cc1c(NC(=S)NC(=O)c2ccc(Cl)cc2)c(=O)n(-c2ccccc2)n1C | 11.3% | 51.5% (active) | 33.4% | -1.07 |
| C=CCNc1sc(C(=O)c2ccccc2)c(N)c1C#N | 13.8% | 43.6% (active) | 47.7% (active) | 6.37 |
| Cc1ccc(N2C(=O)C(Cl)=C(N3CCN(C)CC3)C2=O)c(C)c1 | 13.1% | 50.3% (active) | 39% | -9.83 |
| CC(C)C(=O)N1CCN(c2ccc(NC(=O)c3ccc([N+](=O)[O-])o3)cc2)CC1 | 8.38% | 59.5% (active) | 60.5% (active) | -4.74 |
